LmPK inhibitor – blocks Leishmania mexicana pyruvate kinase activity; Q27686; purified LmPK, Kinase-Glo ATP luminescence, 1 h; Potency, µM (top dose mostly 57.5 µM), inactives show at the highest dose activity change, negative = inhibition, hits mostly inhibitors; 0.37% of 290,000 active; AID 1721
Target sequence (Q27686 whole entry, looked up): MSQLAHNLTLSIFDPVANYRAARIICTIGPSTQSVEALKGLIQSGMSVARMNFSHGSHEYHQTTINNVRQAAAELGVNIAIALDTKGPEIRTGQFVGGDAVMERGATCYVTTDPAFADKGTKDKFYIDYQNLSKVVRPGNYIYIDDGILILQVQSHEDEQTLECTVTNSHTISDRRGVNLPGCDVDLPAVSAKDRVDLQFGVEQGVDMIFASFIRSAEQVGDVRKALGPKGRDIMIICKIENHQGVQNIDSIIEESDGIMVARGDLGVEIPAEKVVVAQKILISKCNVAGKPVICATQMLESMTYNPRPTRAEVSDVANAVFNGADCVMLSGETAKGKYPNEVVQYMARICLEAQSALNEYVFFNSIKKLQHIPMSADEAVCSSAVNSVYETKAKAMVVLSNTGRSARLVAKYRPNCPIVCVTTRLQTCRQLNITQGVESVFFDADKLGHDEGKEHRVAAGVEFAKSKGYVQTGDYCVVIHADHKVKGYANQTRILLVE
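Purified LmPK (0.1 nM) with 0.5 mM PEP and 0.1 mM ADP in imidazole buffer pH 7.2 with MgCl2/KCl, 1 h at room temperature. ATP formed was read by luciferase luminescence and normalized to no-enzyme and uninhibited controls.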
Sm TGR inh – inhibitors of Schistosoma mansoni thioredoxin glutathione reductase; 3% of 360,000 active; purified TGR, DTNB reduction, TNB absorbance 405 nm; AID 485364; Q962Y6; Potency, µM (highest dose often 114 µM), without a hit: top-dose activity change, negative = inhibition, actives largely listed as inhibitors; also: nearly all actives have a fitted effect of over 60% in size
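First, TGR (20 nM dispensed) and NADPH were mixed with compound. Second, a 15 min room-temperature incubation followed. Third, further NADPH and then DTNB were added to start the reaction. Finally, TNB absorbance was monitored kinetically.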
Giardia FBPA inh – blocks Giardia fructose-bisphosphate aldolase activity; A8B2U2; purified Giardia FBPA; Potency, µM (series often up to 59.6 µM), for the others: at the highest dose activity, negative = inhibition, usual class: inhibitors; AID 2451; 0.71% of 290,000 active; also: nearly all actives have a fitted effect of over 55% in size
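40 nM FBPA preincubated 10 min at RT with compound (up to 57.5 uM final), then substrate plus GAPDH/TPI/NAD/arsenate coupling and diaphorase/resazurin added. Fluorescence read after 20 min at RT, 525/598 nm.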
TbPYK inhibitor – inhibitors of Trypanosoma brucei pyruvate kinase | 0.12% of 410,000 active | Potency, µM (titrated, usually from 76.8 µM), without a hit: at the highest dose activity, negative = inhibition, hits mostly inhibitors | AID 624173 | Q57TT1 | TbPYK enzyme, Kinase-Glo Plus ATP luminescence, 45 min; also: nearly all actives have a fitted effect of over 50% in size
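Luminescence from Kinase-Glo Plus, added after a 45-minute room-temperature reaction, served as the end-point read-out. The enzyme and substrate were preincubated with compound before ADP (130 uM final) initiated turnover. Concentration-effect curves came from normalized qHTS data.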
RE007 growth inh – less growth of the S. pombe RE007 Vpr strain | S. pombe RE007 Vpr strain, BacTiter-Glo ATP luminescence, 24 h | Potency, µM (top dose mostly 92.2 µM), without a hit: at the highest dose activity change, negative = less growth, usual class: inhibitors | 0.21% of 360,000 active; active = well fitted falling curve with a large enough effect; inconclusive = small, poorly fitted or top-dose-only effect; inactive = no such curve, though single readings can be large or run the other way; also: nearly all actives have a fitted effect of over 50% in size
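Fission yeast strain RE007, carrying one chromosomally integrated HIV-1 vpr copy, was seeded at OD 0.01 in PMG+AL medium with 23 nL pinned compound. After 24 h at 30 °C and 99% humidity, viability was read by BacTiter-Glo luminescence.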
* marks the source's active call; other numbers are inactive results; [ ] = remark or other dose. This is a sample that favours compounds with a hit; in the whole collection about 3.3% have one here. Unless noted, calls follow the shape of the dose curve; as a rule, active = well fitted curve in the direction sought with a large enough effect; inconclusive = small, poorly fitted or top-dose-only effect, or another doubt; inactive = no such curve, though single readings can be large; an effect the other way counts as inactive or inconclusive. % is scaled to controls: 0 for no effect and ±100 for the full control effect; potency is read from the fitted curve at half-maximal effect.

Screening N#CC1=C(N)Oc2cc3ccccc3cc2C1c1cccnc1 (stereo unspecified) returned LmPK inhibitor 3%, Sm TGR inh inconclusive, Giardia FBPA inh -17%, TbPYK inhibitor -5% and RE007 growth inh -14%.
For CSc1cccc(CNC(=O)CC2C(=O)NCCN2CC(C)(C)C)c1 (stereo unspecified) the results were LmPK inhibitor 1%, Sm TGR inh 40µM*, Giardia FBPA inh -20%, TbPYK inhibitor -3% and RE007 growth inh 4%.
`CC(C)(C)CN1CCNC(=O)C1CC(=O)NCCc1ccccc1F` (stereo unspecified) gave LmPK inhibitor 10%, Sm TGR inh 50µM*, Giardia FBPA inh -18%, TbPYK inhibitor -4% and RE007 growth inh -3%.
For Cc1ccc(OCCCn2ccnc2)c([N+](=O)[O-])c1 the results were LmPK inhibitor -3%, Sm TGR inh -5%, Giardia FBPA inh -23%, TbPYK inhibitor 29% and RE007 growth inh 5%.
`O=S(=O)(c1cnc(Cl)c(Br)c1)N1CCc2ccccc21` gave LmPK inhibitor -1%, Sm TGR inh 18µM*, Giardia FBPA inh -2%, TbPYK inhibitor -18% and RE007 growth inh 21%.
For CCCCN1C(=O)CC(Nc2ccc(CC)cc2)C1=O (stereo unspecified) the results were LmPK inhibitor 3%, Sm TGR inh inconclusive, Giardia FBPA inh 3%, TbPYK inhibitor -1% and RE007 growth inh -11%.
Screening Nc1nc(C(=O)N2CCOCC2)nn1C(=O)c1ccc(Cl)cc1 returned LmPK inhibitor -8%, Sm TGR inh 35µM*, Giardia FBPA inh 5%, TbPYK inhibitor -1% and RE007 growth inh -15%.
`CCn1c(NCc2ccc(N(C)C)cc2)nc2ccccc21` gave LmPK inhibitor -1%, Sm TGR inh 1%, Giardia FBPA inh 1%, TbPYK inhibitor -1% and RE007 growth inh -10%.
For O=C(CCN1CCOCC1)c1ccc(Cl)cc1 the results were LmPK inhibitor -9%, Sm TGR inh 0%, Giardia FBPA inh 3%, TbPYK inhibitor 0% and RE007 growth inh 40µM*.
Cc1cc(C)c2c(n1)SCC(=O)N2CC(=O)Nc1ccc(F)cc1 was read as LmPK inhibitor 7%, Sm TGR inh -17%, Giardia FBPA inh -4%, TbPYK inhibitor 4% and RE007 growth inh 4%.
Screening CCn1c(C)c(C)c2cc(C(=O)NCc3ccc(N(C)C)cc3)ccc21 returned Sm TGR inh -8% and TbPYK inhibitor -9%[15.4 µM].
Screening Cc1cc(SCC(=O)c2ccc3c(c2)OCO3)nc2ccccc12 returned LmPK inhibitor 2%, Sm TGR inh 1%, Giardia FBPA inh -2%, TbPYK inhibitor -12% and RE007 growth inh 0%.
O=[N+]([O-])c1ccc(Sc2nc3ccccc3o2)c([N+](=O)[O-])c1 was read as LmPK inhibitor 5%, Sm TGR inh 4µM*, Giardia FBPA inh -18%, TbPYK inhibitor -2% and RE007 growth inh inconclusive.
`CC(=O)OCCNc1cc(SC(C)C)c2nonc2c1[N+](=O)[O-]` gave LmPK inhibitor 10%, Sm TGR inh -23%, Giardia FBPA inh -20%, TbPYK inhibitor 7% and RE007 growth inh 1%.
`CCN(C(=O)C1CCN(c2nc(-c3ccc(OC)cc3)no2)CC1)c1ccccc1` gave LmPK inhibitor 1%, Sm TGR inh 11%, Giardia FBPA inh -4%, TbPYK inhibitor 0% and RE007 growth inh 20%.
`O=C(/C=C/c1ccccc1)N1CCC[C@H]1CO` gave LmPK inhibitor 4%, Sm TGR inh -7%, Giardia FBPA inh -1%, TbPYK inhibitor -3% and RE007 growth inh -1%.
COc1c(C)cc(Br)cc1C(=O)NC(=S)Nc1ccc(Cl)c(C(=O)O)c1 was read as LmPK inhibitor 10%, Sm TGR inh -31%, Giardia FBPA inh inconclusive, TbPYK inhibitor 4% and RE007 growth inh -7%.
Screening CCN(CC(=O)Nc1ccc(NC(C)=O)cc1)Cc1c(O)ccc2cc(Br)ccc12 returned LmPK inhibitor 8%, Sm TGR inh 0.79µM*, Giardia FBPA inh 3%, TbPYK inhibitor -1% and RE007 growth inh -9%.
For N#Cc1ccccc1N1CCN(C(=O)c2ccc(NC(=O)c3ccc(Br)o3)cc2)CC1 the results were Sm TGR inh 28µM*, TbPYK inhibitor -5% and RE007 growth inh 2%.
For COc1ccc2[nH]c3c(=O)n(CCCCC(=O)N4CCC(C(N)=O)CC4)c(=S)[nH]c3c2c1 the results were LmPK inhibitor 4µM*, Sm TGR inh -9%, Giardia FBPA inh -5%, TbPYK inhibitor 6.3µM* and RE007 growth inh -16%.
CCC(C)Nc1nc(C)nc2c1oc1ccccc12 (stereo unspecified) was read as LmPK inhibitor 4%, Sm TGR inh 2%, Giardia FBPA inh -4%, TbPYK inhibitor 5% and RE007 growth inh -10%.
Screening O=C(Nc1ccccc1N1CCOCC1)c1ccccc1[N+](=O)[O-] returned LmPK inhibitor 7%, Sm TGR inh 11%, Giardia FBPA inh 6%, TbPYK inhibitor -3% and RE007 growth inh 6%.
`Cc1occc1-c1nnc(SCC(=O)N2CCCc3ccccc32)n1Cc1ccco1` gave LmPK inhibitor 0%, Sm TGR inh 40µM*, Giardia FBPA inh -1%, TbPYK inhibitor 7% and RE007 growth inh 8%.
For N#Cc1ccccc1OCC(=O)NNC(=O)c1ccncc1 the results were Sm TGR inh 1%, TbPYK inhibitor 1% and RE007 growth inh 4%.
Nc1c(N(CCO)C(=O)/C=C/c2ccco2)c(=O)[nH]c(=O)n1Cc1ccccc1 was read as LmPK inhibitor 0%, Sm TGR inh 50µM*, Giardia FBPA inh 0%, TbPYK inhibitor -5% and RE007 growth inh 0%.
`CC(=O)CSc1nc2c(c(=O)[nH]c(=O)n2C)n1Cc1cccc(Br)c1` gave LmPK inhibitor -5%, Sm TGR inh 56µM*, Giardia FBPA inh 0%, TbPYK inhibitor -28% and RE007 growth inh -2%.
Cc1nnsc1C(=O)N1CCCC(Nc2ccc(F)c(F)c2)C1 (stereo unspecified) was read as LmPK inhibitor -10%, Sm TGR inh -10%, TbPYK inhibitor -2% and RE007 growth inh -8%.
Screening CCCCN1Cc2c(nc3cc(-c4ccco4)[nH]n3c2=O)C1=O returned LmPK inhibitor 19%, Sm TGR inh 20µM*, Giardia FBPA inh 1%, TbPYK inhibitor -8% and RE007 growth inh -9%.
For COc1ccc(N2C(=O)C(Cl)=C(Nc3c(C)n(C)n(-c4ccccc4)c3=O)C2=O)cc1 the results were LmPK inhibitor -14%, Sm TGR inh 0.89µM*, Giardia FBPA inh -1%, TbPYK inhibitor -21% and RE007 growth inh -3%.

Bioassay records: PubChem, National Center for Advancing Translational Sciences (NCATS)
